Compound activity (PubChem BioAssay)
In the library only some 1.7% were active in any assay of this set; here they are far more common.
OPRM1-OPRD1 ag – agonists of human mu-delta opioid receptor heterodimerization. cells, OPRM1-OPRD1 heterodimerization, luminescence. P35372+P41143. activation, % at 9.3 µM. 340,000 tested, 0.3% active. AID 504326; in the data active = activation above about 18%;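 note: 0% = vehicle-treated cells and 100% = reference agonist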
V-ATPase pH – regulators of yeast V-ATPase proton transport; S. cerevisiae, pHLuorin cytosolic pH fluorescence; response, % at 10 µM; 350,000 tested, 0.37% active; in the data active = response mostly above about 7.3%, no sharp cut-off; inactive = mostly below about 5.4%; note: actives read high
HTR5A inv ag – counter-screen for OPRM1-OPRD1 inverse agonists: human HTR5A inverse agonism | 340,000 tested, 0.083% active | inhibition, % at 9.3 µM | AID 504634 | HTR5A cell line, luminescence | P47898; in the data active = inhibition mostly above about 23%, no sharp cut-off; inactive = mostly below about 18%;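 note: 0% = cells with DMSO and 100% = no-cell wells with DMSO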
Target sequence (P47898 whole entry, looked up): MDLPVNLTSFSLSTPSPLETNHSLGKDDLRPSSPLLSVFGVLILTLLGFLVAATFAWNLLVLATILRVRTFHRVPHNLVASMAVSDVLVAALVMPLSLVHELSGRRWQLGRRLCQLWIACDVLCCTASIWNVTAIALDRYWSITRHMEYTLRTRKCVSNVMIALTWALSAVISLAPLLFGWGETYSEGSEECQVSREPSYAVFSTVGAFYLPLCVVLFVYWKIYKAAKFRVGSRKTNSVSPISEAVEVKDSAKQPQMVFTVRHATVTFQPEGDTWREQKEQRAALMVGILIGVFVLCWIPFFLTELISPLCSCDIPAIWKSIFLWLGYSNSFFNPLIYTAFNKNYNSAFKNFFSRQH
MOR-DOR inv ag – inverse agonist of human OPRM1-OPRD1 heterodimerization | P35372+P41143 | cell-based MOR-DOR heterodimer luminescence, inverse agonism | inhibition, % at 9.3 µM | 340,000 tested, 0.21% active | AID 504357; in the data active = inhibition above about 22%, passing the limit was not always enough;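 note: 0% = cells with DMSO and 100% = wells without cells with DMSO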
beta cell repl – MIN6 beta-cell proliferation induction; proliferation, % at 10 µM; AID 2380; MIN6 cells proliferation, ATPlite luminescence, 48 h; cells starved in 0.2% serum; 100% = growth in 10% serum; 330,000 tested, 0.29% active;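 active = compounds whose signal lies at least 3.5 SD above the mean of all wells on their plate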;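 note: 0% = DMSO-treated cells in low-serum medium and 100% = 10% serum control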
HTR5A ag – activates human HTR5A in OPRM1-OPRD1 agonist counter-screen; P47898; HTR5A agonist assay, luminescence, cell-based; activation, % at 9.3 µM; 340,000 tested, 0.61% active; AID 504692; in the data active = activation mostly above about 9.5%, no sharp cut-off; inactive = mostly below about 7.6%;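 note: 0% = cells with vehicle only and 100% = reference agonist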
Starred values were filed as active, the others as inactive; i = inactive; . = no result shown.

SMILES	OPRM1-OPRD1 ag	V-ATPase pH	HTR5A inv ag	MOR-DOR inv ag	beta cell repl	HTR5A ag
CC(C)c1ccc(NC(=O)C2CCCCC2C(=O)O)cc1 (stereo not drawn)	-1	14*	-19	7	-4	-1
O=C(COC(=O)Cc1ccccc1F)NC(=O)NC1CCCC1	-3	-2	-15	13	4	12*
C[C@H](CO)N1C[C@H](C)[C@@H](CN(C)S(=O)(=O)c2ccccc2)Oc2ccc(NC(=O)c3ccncc3)cc2C1=O	0	-2	3	2	-4	-2
CCOc1ccc(NC(=O)Cc2ccc(S(=O)(=O)N3CCCCC3)cc2)cc1OCC	-1	0	14	5	-1	11*
O=C(COC(=O)C1CCCCC1)Nc1cccc(F)c1	1	-1	12	-7	2	-3
COc1ccc(/C=N/NC(=O)c2sccc2C)c2ccccc12	11	-7	-16	-57	-2	13*
COC(=O)c1ccc(/C=C/c2ccc3cccc(OC(C)=O)c3n2)cc1	-3	27*	-11	12	-6	-5
O=C(O)CCn1c(SCCc2ccccc2)nc2ccccc21	-4	3	2	19	-3	-4
Cc1ccc(CN2C(=O)C(Cc3ccccc3)Nc3ncnc(N4CCN(c5ccccc5)CC4)c32)cc1 (stereo not drawn)	-9	2	55*	51*	-7	-22
COc1ccc2nc(C)cc(N/N=C/c3ccc(F)cc3)c2c1	31*	-4	-29	-153	-4	8
COc1cccc(C(=O)NCCS(=O)(=O)N2CCCC(C)C2)c1 (stereo not drawn)	.	1	.	.	.	.
Cc1c(CC(=O)N2CCN(C(=O)C3COc4ccccc4O3)CC2)c(=O)oc2cc(O)ccc12 (stereo not drawn)	-2	-3	1	10	0	-1
CCCCn1c(SCC(=O)N2CCC(C)CC2)nc2cc(S(N)(=O)=O)ccc21	0	14*	-22	-1	-1	2
Cc1cc(C)c(OC2(c3ccccc3)OC(=O)c3ccccc32)c(C)c1 (stereo not drawn)	4	19*	-12	-24	-6	4
Cc1cc(C)n2nc(SCC(=O)N(CC(C)C)c3c(N)n(CC(C)C)c(=O)[nH]c3=O)nc2n1	-3	-1	-14	15	-1	5
O=C(CS(=O)(=O)c1cn(CC(=O)N2CCOCC2)c2ccccc12)Nc1ccccc1F	-1	0	-17	4	1	4
COc1ccc(OC)c(S(=O)(=O)Nc2ccc(Oc3ccccc3)cc2)c1	4	13*	-8	-19	-6	1
CC(C)(C)OC(=O)N1CCC[C@H]1c1nnc(SCC(=O)Nc2ccc(Br)cc2)o1	-6	-1	32	32	1	-12
CC1=C(C(=O)N2CCCC(N3CCN(c4cccc(C(F)(F)F)c4)CC3)C2)OCCO1 (stereo not drawn)	-1	3	-3	6	-2	0
CCOC(=O)N1CCc2c(sc3ncn(C)c(=O)c23)C1	-2	-2	-16	8	-2	0
CCOC(=O)c1c(-c2ccccc2)oc2cc(CN(C)C)c(O)c(CN(C)C)c12	-1	0	-38	5	-6	12*
CCN1CCN(C(=O)CN(CCc2ccccc2)S(C)(=O)=O)CC1	-2	-2	-17	12	-1	1
COc1ccc(CNC(=O)C(c2ccncc2)N(C(=O)Cc2cccs2)c2ccccc2)cc1 (stereo not drawn)	-1	-5	-21	5	.	0
CCN1CCN(CCC(=O)Nc2cc(OC)cc(OC)c2)CC1	-3	0	-34	12	0	9.2*
COc1ccc(-c2csc3ncnc(N4CCN(S(=O)(=O)c5ccc(C(C)=O)cc5)CC4)c23)cc1	-2	17*	7	7	-2	-4
SMILES	OPRM1-OPRD1 ag	V-ATPase pH	HTR5A inv ag	MOR-DOR inv ag	beta cell repl	HTR5A ag
O=C(O)COCC(=O)Nc1ccc(-n2cnnn2)cc1	1	-1	-27	-6	0	11*
O=C(NC1CC1)c1cccc(NC(=O)c2cn3ccccc3n2)c1	-5	-3	-9	20	-5	13*
COc1ccccc1CNC(=O)CN1C(=O)NC(c2ccccc2)(c2ccc(C)c(C)c2)C1=O (stereo not drawn)	0	2	13	-2	-7	9
Cc1cc(OC(C)C(=O)NCC2CCCO2)cc(C)c1Cl (stereo not drawn)	-3	-2	-11	17	3	11*
O=C(C#Cc1ccccc1)c1ccccc1	.	-19	.	.	.	.
Cc1cccn2c(=O)c3cc(S(=O)(=O)c4ccc(F)cc4)c(=N)n(Cc4ccco4)c3nc12	-1	2	11	4	-4	0
Cn1cccc1CC(=O)NNC(=S)Nc1ccc(F)cc1	-2	-2	12	14	-2	-5
CCOC(=O)C1(CCOC)CCN(Cc2ccc(COC)o2)CC1	0	2	-5	-1	-1	12*
COc1ccccc1-c1cn[nH]c1-c1ccc(OCc2ccccc2)cc1O	11	3	-38	-58	-6	12*
O=C(c1ccc2c(=O)n(Cc3ccccc3Cl)c(=S)[nH]c2c1)N1CCOCC1	-2	-3	-2	13	-1	1
N#Cc1ccccc1NC(=O)COC(=O)c1ccc2c(c1)OCO2	1	-1	2	-5	-1	-1
O=C(CNS(=O)(=O)c1cccc(F)c1)OCC(=O)N1CCCC1=O	-3	4	7	13	1	-3
CC1=C/C(=N\OS(=O)(=O)c2ccccc2)C(C(C)C)=CC1=O	186*	30*	-17	i	.	20*
N#Cc1ccccc1OCC(=O)Nc1c(C(=O)C2CC2)oc2ccccc12	2	0	-41	-14	-4	14*
CC(C)c1ccccc1NC(=S)NC1CCN(Cc2ccccc2)CC1	3	0	5	-22	-5	11*
COC(=O)c1c(NC(=O)CSc2ncn[nH]2)sc(C)c1C	1	4	-32	-4	-3	13*
O=Cc1s/c(=N\S(=O)(=O)c2ccccc2)n(CCCCl)c1Cl	-7	-2	9	34*	.	-4
O=C(COC(=O)Cc1ccc(F)cc1)NC(=O)NC1CCCC1	-2	5	-3	9	2	5
CCN(CC)CCNC(=O)c1cc2c(s1)-c1ccccc1SC2	4	-2	-48	-21	-6	13*
COc1ccc(C(=O)OCC(=O)Nc2c(C)cccc2C)c(OC)c1OC	2	8	-11	-17	0	4
COc1ccccc1N=C(C)C1=C(O)CC(c2ccccc2)CC1=O (stereo not drawn)	0	-2	-59	1	-5	8.9*
Cc1ccc(CN2C(=O)C(C)Nc3ncnc(N4CCN(c5ccccn5)CC4)c32)cc1 (stereo not drawn)	-12	7	56*	55*	0	-17
